SNCA expr inh – Primary qHTS assay for inhibitors of alpha-synuclein gene (SNCA) expression; HEK-293 SNCA-luciferase knock-in, luminescence, 24 h; Potency, µM (top dose mostly 57.2 µM), without a hit: top-dose activity change, negative = inhibition, actives largely listed as inhibitors; 140,000 compounds, 0.17% hits;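 note: potency is the fitted concentration of half-maximal effect; plate controls were DMSO cells for no effect and cell-free wells for full effect; nearly all actives have a fitted effect of over 45% in size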
IP6K1 inh – Primary qHTS assay for small molecule inhibitors of Inositol hexaphosphate kinase 1 (IP6K1). activity change, % (series mostly up to about 58 µM). IP6K1 kinase, ADP-Glo luminescence, 2 h; hits give low values. 140,000 compounds, 0.81% hits; in the data active = activity change below about -25%; note: % is set by controls: 0 for no effect and ±100 for the full control effect
Target sequence (Q92551 whole entry, looked up): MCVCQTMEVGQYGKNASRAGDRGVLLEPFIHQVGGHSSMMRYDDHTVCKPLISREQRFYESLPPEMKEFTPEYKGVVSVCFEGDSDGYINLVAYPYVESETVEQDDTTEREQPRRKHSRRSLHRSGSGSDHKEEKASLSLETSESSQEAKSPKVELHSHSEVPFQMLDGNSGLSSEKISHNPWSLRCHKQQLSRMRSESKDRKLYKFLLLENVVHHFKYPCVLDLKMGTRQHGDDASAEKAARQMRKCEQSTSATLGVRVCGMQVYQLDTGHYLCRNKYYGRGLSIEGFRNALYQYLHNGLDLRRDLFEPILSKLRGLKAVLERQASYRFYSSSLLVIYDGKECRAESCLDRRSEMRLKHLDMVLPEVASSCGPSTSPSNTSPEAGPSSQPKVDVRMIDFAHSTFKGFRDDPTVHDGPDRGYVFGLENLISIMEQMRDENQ
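ADP-Glo luminescence measures ADP made by human IP6K1 during a 2 h RT reaction with ATP/IP6 (mix at 1.3 mM/130 uM); top library doses 57.5 and 19.1 uM final.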
KDM5B inh – Primary screen for KDM5B Histone Demethylases FDH-coupled qHTS. Potency, µM (top dose mostly 57.7 µM), actives largely listed as inhibitors. 220,000 compounds, 2.6% hits. KDM5B demethylase, FDH-coupled NADH fluorescence (FDH is formaldehyde dehydrogenase). AID 1347165, 2019; note: potency is the fitted concentration of half-maximal effect; 0% is about no effect; nearly all actives have a fitted effect of over 70% in size
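Coupled FDH/NAD⁺ fluorescence readout. KDM5BΔAP 200 nM final; compound titration, 10 min RT preincubation; substrate mix 12.5 µM H3K4me3, 25 µM 2-OG, 50 µM Fe(II), 100 µM ascorbate, 0.25 mM NAD⁺, 0.25 U/mL FDH; ΔRFU over 30 min.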
HEK293 viab – GF-AFC viability counterscreen for inhibitors of alpha-synuclein gene (SNCA) expression; HEK-293-SNCA-luc viability, GF-AFC fluorescence, 24 h; Potency, µM (titrated, usually from 57.1 µM), for inactives: top-dose activity change, negative = cytotoxicity, most hits filed as cytotoxic; 150,000 compounds, 0.12% hits; AID 1671193, 2021;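 note: potency is the fitted concentration of half-maximal effect; 0% = DMSO-treated cells and -100% = medium-only wells without cells; nearly all actives have a fitted effect of over 30% in size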
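HEK-293-SNCA-luc cells (1500/well) plated 24 h, then exposed 24 h to a dilution series; GF-AFC added 30 min at 37C, fluorescence 405/540 nm; normalised to medium-only and DMSO wells, Hill fit.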
* marks the source's active call; other numbers are inactive results; i = inactive; ? = inconclusive; / = no result shown; [ ] = another dose, or the depositor's remark. Shown are actives, neighbours in structure and some others; about 2.8% of the full set was active somewhere. Unless noted, calls come from the whole dose curve; as a rule, active = well fitted curve in the direction sought with a large enough effect; inconclusive = small, poorly fitted or top-dose-only effect, or another doubt; inactive = no such curve, though single readings can be large; an effect the other way counts as inactive or inconclusive.

SMILES | SNCA expr inh | IP6K1 inh | KDM5B inh | HEK293 viab
O=C(NC1CCCC1)c1ccc2c(c1)n(Cc1cccc(F)c1)c(=O)c1ccnn12 | 4% | -9 | ? | -17%
COc1ccc(-c2ccnc3nc(C4CCC4)nn23)c(F)c1 | -5% | 11 | 28µM* | -11%
c1ccc(CNc2ncc(-c3ccc(N4CCOCC4)cc3)c3c2OCC3)cc1 | 15%[87.6 µM] | 6 | 40µM* | -21%[87.6 µM]
O=C(c1cc2ccccc2[nH]1)N1CCCC(n2cc(-c3nc(-c4ccccc4)no3)nn2)C1 (centres undefined) | 102% | 4 | 18µM* | 5%
CNc1ncc(CN(C)C(=O)c2cc(S(N)(=O)=O)ccc2F)cn1 | -11% | -2 | 22µM* | -14%
Cc1noc(C)c1-c1cc2c(cc(-c3ccccc3)n2C)c(-c2cnn(C)c2)n1 | 11%[87.6 µM] | -4 | 35µM* | -20%[87.6 µM]
COc1cccc(-c2cccc(CN3CCCC3C(=O)NCc3ccc(Cl)cc3)c2)c1 (centres undefined) | / | 13 | / | /
CCCn1cc(CNC(=O)c2ccc3c(c2)n(CC)c(=O)c2ccnn23)c(C)n1 | 17% | 27 | 22µM* | 2%
O=C1NCc2ccccc2CC12CCCN(Cc1ccnc3ccccc13)C2 (centres undefined) | 10% | -2 | ? | -3%
Cc1cc(C)c(CNC(=O)c2nc(-c3cccnc3)cc3c2ccn3C(C)C)c(=O)[nH]1 | 3%[87.6 µM] | 10 | i | -16%[87.6 µM]
CC(C)CNc1nccc(C2(c3ccccc3Cl)CCNCC2)n1 | 13% | 9 | 22µM* | -14%
O=C(NC1CCCN(c2ccc3nnc(-c4ccccc4)n3n2)C1)c1ccncc1 (centres undefined) | / | 0 | / | /
O=C(Cc1c[nH]c2ncc(-c3ccc(F)cc3)cc12)N1CCOCC1 | 1%[87.6 µM] | -21 | 28µM* | -2%[87.6 µM]
Cc1cccc2c1O[C@H]1[C@H](C(N)=O)CN(C(=O)OCC(C)C)[C@@H]21 | / | 24 | / | /
CCc1cccc(NC(=O)Cn2c(N(C)Cc3ccccc3)nc(C)cc2=O)c1 | ? | -16 | 25µM* | -9%
CC(C)[C@H](CO)Nc1nc(Nc2cccc(Cl)c2)c2ncn(C(C)C)c2n1 | 5% | / | / | 24µM*
COc1ccccc1-c1cc(C(=O)N(C)c2ccccc2)c2cnn(C)c2n1 | / | -5 | / | /
c1ccc(Cn2c(CN3CCOCC3)nc3ccccc32)cc1 | / | / | i | /
Cc1ccc(-c2ncc(C(=O)N(C)Cc3nc(CC(C)C)no3)c(=O)[nH]2)cc1 | -7% | -12 | i | -6%
Cn1c(CNC(=O)C2(Cc3ccccc3)CCCCC(=O)N2)nc2ccccc21 (centres undefined) | 3% | 0 | 18µM* | -13%
CCc1noc(-c2cccn3c(CNC(=O)c4ccoc4)nnc23)n1 | -30% | 2 | 14µM* | -3%
COc1ccccc1-c1cc(C(=O)NCc2cccnc2)nc2c1cnn2C | 49% | -2 | ? | -11%
CC1(COc2ccccc2)COc2ccc(C(=O)Nc3ccc4[nH]ccc4c3)cc2N1 (centres undefined) | -24%[87.6 µM] | 3 | ? | -22%[87.6 µM]
N#Cc1cccc(-c2cn3c(n2)N(C(=O)C2CCCO2)CCC3)c1 (centres undefined) | 22% | -16 | 32µM* | 1%
COc1ccc(CCN(C)C2CCCN(c3ncccc3C#N)C2)cc1OC (centres undefined) | -21% | 25 | 25µM* | -21%
SMILES | SNCA expr inh | IP6K1 inh | KDM5B inh | HEK293 viab
CC1(CNc2ccccc2)COc2ccc(C(=O)NC3CCOCC3)cc2N1 (centres undefined) | ? | -1 | ? | -5%[87.6 µM]
COCCn1c(C)nnc1-c1cc(-c2ccnc(C)c2)ccn1 | -16%[87.6 µM] | -6 | i | 0%[87.6 µM]
Cn1cc(CNc2ccc(-c3nc(CCCc4ccccc4)no3)cn2)cn1 | 115% | 10 | 32µM* | 2%
O=C(NC1CCN(Cc2ccc(-c3ccsc3)cc2)C1)c1ccccc1Cl (centres undefined) | ? | -4 | / | -30%
COc1cc(F)ccc1-c1cc2c(ccn2C)c(C(=O)NCc2cccnc2)n1 | 10%[87.6 µM] | -1 | 40µM* | -18%[87.6 µM]
Cn1cc(-c2cnc3[nH]cc(CC(=O)Nc4cccnc4)c3c2)cn1 | -3%[87.6 µM] | -13 | 40µM* | -18%[87.6 µM]
O=c1c2cc(-c3cccs3)nn2ccn1CC(O)c1cccc(Cl)c1 (centres undefined) | 13% | 2 | 20µM* | -8%
CN1CCC2(C1)CN(CC1CC1)c1ccc(C(=O)NCc3cccs3)cc12 (centres undefined) | 4%[87.6 µM] | -2 | ? | -9%[87.6 µM]
CC1(COc2ccc3[nH]ccc3c2)COc2ccc(C(=O)N3CCOCC3)cc2N1 (centres undefined) | 40%[87.6 µM] | -2 | i | -6%[87.6 µM]
Cc1nnn2c(C(=O)NCc3ccc(Cl)cc3)cccc12 | -2%[87.6 µM] | -7 | 35µM* | -5%[87.6 µM]
